Reference: PubChem BioAssay AID504832 (National Center for Advancing Translational Sciences (NCATS), 2011)
The whole screen tested about 310,000 compounds, of which about 18,000 (5.8%) were called active. Another 22% or so got no clear call; they are omitted. Shown is part of a subset that was picked to be rich in actives. Entries that show only a call come without a potency. Values without a mark were called inactive. Calls come from the whole dose curve; as a rule, active = well fitted inhibition curve with a large enough effect; inconclusive = small, poorly fitted or top-dose-only effect, or another doubt; inactive = no such curve, though single readings can be large or run the other way.

assay: Primary qHTS for delayed death inhibitors of the malarial parasite plastid, 48 hour incubation; settings: P. falciparum luciferase growth in erythrocytes; series mostly up to 28.7 µM
Outline: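 Luciferase-expressing parasites in RBCs, 2% Hct / 0.1% parasitemia final; RPMI 1640 + 0.5% Albumax; 37 C, 5% CO2, one generation; luminescence read-out, lower signal = inhibition.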
Potency is the fitted concentration of half-maximal effect.

| Structure (SMILES) | Potency | activity change, negative = inhibition |
| --- | --- | --- |
| CC(C)C(=O)NC(=S)Nc1ccccc1F | inactive | – |
| N#C/C=C/N1CCN(Cc2ccc3c(c2)OCO3)CC1 | inactive | – |
| Cc1c2cn[nH]c(=O)c2c(C)n1Cc1ccc(F)cc1 | 11.7 µM (active) | – |
| CCC(=O)Nc1ccc2c(c1)nc(CCN1CCN(C)CC1)n2C | inactive | – |
| O=C(O)Cc1ccc(NC(=O)Nc2cccc3ccccc23)cc1 | inactive | – |
| COc1ccc(OC)c(NC(=O)c2ccc3c(c2)C(=O)N(c2ccc(OC(C)=O)cc2)C3=O)c1 | – | 0.907% [at 0.00184 µM] |
| N#C/C(=C\C1=C(N2CCOCC2)C(=C\c2ccccc2)/CC1)C(=O)Nc1ccccc1F | inactive | – |
| NC(=O)c1cc(-c2cccnc2)nc2ccc(Br)cc12 | inactive | – |
| Cn1c(CCN2CCCCCC2)nc2cc(NC(=O)Nc3ccccc3)ccc21 | 3.29 µM (active) | – |
| CC(=O)c1ccc(S(=O)(=O)Nc2ccc(-c3ccc4nncn4n3)cc2)cc1 | inactive | – |
| COCCN(Cc1ccccc1)C(=O)Cc1ccc(S(=O)(=O)N2CCOCC2)s1 | 10.4 µM (active) | – |
| Cc1ccc(N(Cc2cc(=O)[nH]c3ccccc23)C(=O)CCl)cc1 | 9.28 µM (active) | – |
| CC(NS(=O)(=O)c1ccc(Br)cc1)C(=O)NCC1CCCO1 (stereo not drawn) | inactive | – |
| CC(=O)c1ccc(S(=O)(=O)NCCC(=O)N2CCN(c3ccccn3)CC2)cc1 | inactive | – |
| CCOc1ccc(/C=N/NC(N)=S)cc1 | inactive | – |
| Cc1ccccc1NC(=O)C1CCN(C(=O)NC2CCCCC2)CC1 | inactive | – |
| O=C(O)CC(c1ccccc1F)N1Cc2ccccc2C1=O (stereo not drawn) | inactive | – |
| Cc1cc(/C=C2/SC(=O)N(CC(=O)N3CCCC3)C2=O)c(C)n1C | inactive | – |
| CCN1C(=NCCc2cccnc2)N[C@@H](c2ccccc2)C(C(=O)OC)=C1C | inactive | – |
| O=C(Cc1ccc([N+](=O)[O-])cc1)Nc1ccc(C(=O)N2CCOCC2)cc1 | inactive | – |
| COc1cc(NS(=O)(=O)c2ccc(NC(=S)NC(=O)c3ccc(Br)cc3)cc2)ncn1 | inactive | – |
| CC(=O)Nc1ccc(N2C(=O)CC(Sc3nccc(C)n3)C2=O)cc1 (stereo not drawn) | inactive | – |
| COc1ccc2oc(C(=O)NCc3ccco3)c(C)c2c1 | inactive | – |
| Cc1nc(C)c(C(=O)N(c2ccc(C)c(C)c2)C(C(=O)NCc2ccco2)c2ccccc2)s1 (stereo not drawn) | 11.7 µM (active) | – |
| COc1ccc(OC)c(NC(=O)c2sc3nc(C)cc(C)c3c2N)c1 | inactive | – |
| O=S(=O)(c1cccc(-c2nnc3n2CCCCC3)c1)N1CCOCC1 | inactive | – |

| Structure (SMILES) | Potency | activity change, negative = inhibition |
| --- | --- | --- |
| CCOC(=O)C1=C(COC(=O)[C@H](C)NS(=O)(=O)c2ccccc2F)NC(=O)NC1C (stereo partly drawn) | inactive | – |
| COc1ccc(/C=N\NC(=O)c2sc(N)nc2C)cc1OC | inactive | – |
| Cc1cccc(N2C(=O)c3ccc(C(=O)Nc4cccc(C(=O)O)c4)cc3C2=O)c1 | inactive | – |
| COc1ccc(-c2cc(=O)oc3cc(OC(C)C(=O)NCC4CCC(C(=O)O)CC4)ccc23)cc1 (stereo not drawn) | inactive | – |
| CCCc1nc2ccccc2c(C(=O)OCc2nnc(-c3cc(OC)c(OC)c(OC)c3)o2)c1CC | 4.65 µM (active) | – |
| CCOc1ccccc1OCC(=O)Nc1ccccc1C(=O)NC1CC1 | inactive | – |
| Cc1c(Cl)cccc1NC(=O)CSc1ccc(-c2cccnc2)nn1 | inactive | – |
| COc1cccc(C(=O)NNS(=O)(=O)c2ccc(F)cc2)c1 | inactive | – |
| CCOC(=O)Cc1csc(NC(=O)CSc2nc(C)cc(=O)[nH]2)n1 | inactive | – |
| C=CCn1c(CNS(=O)(=O)c2ccc(Br)cc2)nnc1SC | inactive | – |
| Cc1ccccc1Nc1c([N+](=O)[O-])ccc2nonc12 | inactive | – |
| Cc1cc(-c2ccc(S(=O)(=O)N3CCc4ccccc4C3)s2)on1 | inactive | – |
| COc1ccc(N2C(=O)C(O)C2c2ccc(C)cc2)cc1 (stereo not drawn) | inactive | – |
| Cc1nn(Cc2ccccc2)c(C)c1NS(=O)(=O)c1ccccc1 | inactive | – |
| O=C(NC(=S)N1CCCCC1c1cccnc1)c1ccccc1 (stereo not drawn) | inactive | – |
| CCOCCCNC(=S)Nc1ccc2nc(N3CCN(CC)CC3)cc(C)c2c1 | inactive | – |
| Cc1ccc(N(C(=O)CNC(=O)c2ccco2)C(C(=O)NC2CCCC2)c2ccncc2)cc1 (stereo not drawn) | inactive | – |
| Cc1[nH]c2ccc(C(=O)N3CCN(C)CC3)cc2c1C | inactive | – |
| COCC1CCN(C(=O)CCc2nnc(C3(c4ccc(Cl)cc4)CCC3)o2)C1 (stereo not drawn) | inactive | – |
| O=C(Cc1ccc(Cl)c(Cl)c1)Nc1ccc(SC(F)F)cc1 | inactive | – |
| COc1ccc(C(=O)CC(=O)C(=O)Nc2cc([N+](=O)[O-])ccc2OC)cc1 | – | -19.7% [at 0.00184 µM] |
| Cc1c(CCOC(=O)c2cc([N+](=O)[O-])ccc2Cl)sc[n+]1CCCCS(=O)(=O)[O-] | inactive | – |
| COc1ccc(S(=O)(=O)NCc2cccnc2)cc1NC(=O)c1ccc(C)cc1 | inactive | – |
| C[C@H](NC(=O)C1CC(=O)N(c2ccc3c(c2)OCO3)C1)C(=O)NCc1ccco1 (stereo partly drawn) | inactive | – |
| COc1cc(-c2noc(C3CCCN(S(=O)(=O)c4cccc(Cl)c4)C3)n2)cc(OC)c1OC (stereo not drawn) | 13.1 µM (active) | – |
| CSc1ccc(Cl)c(C(=O)OCC(=O)N2CCNC2=O)c1 | inactive | – |

| Structure (SMILES) | Potency | activity change, negative = inhibition |
| --- | --- | --- |
| CCc1ccccc1OCC(=O)Nc1ccc(C)c(S(=O)(=O)N2CCCCCC2)c1 | 10.4 µM (active) | – |
| COC(=O)c1cc(NC(=O)c2nn(C)c(=O)c3ccccc23)cc(C(=O)OC)c1 | inactive | – |
| CCOC(=O)CSc1nc2c(c(=O)n(Cc3ccccc3Cl)c(=O)n2C)n1C | inactive | – |
| COc1ccc(NC(=O)CN(C)C(=O)c2ccc(NC3CC3)c([N+](=O)[O-])c2)cc1 | inactive | – |
| C=CCn1c(-c2ccccc2OCC)n[nH]c1=S | inactive | – |
| CCOc1ccc(NC(=O)CCC(=O)N/N=C/c2ccc([N+](=O)[O-])s2)cc1 | 11.7 µM (active) | – |
| CCn1c(SCc2ccccc2)nc2c(c1=O)SCC2 | inactive | – |
| O=Cc1cn(Cc2ccc(F)cc2Cl)c2ccccc12 | inactive | – |
| Cc1c(CN2CCC(CO)(CCOc3ccccc3)CC2)[nH]c2ccc(Cl)cc12 | 3.7 µM (active) | – |
| CCOC(=O)c1ccccc1C(=O)N1CCOCCOCCOCC1 | inactive | – |
| COc1cc(C2C(C(=O)c3ccco3)=C(O)C(=O)N2c2cc(C)on2)ccc1OCc1ccccc1 (stereo not drawn) | inactive | – |
| COc1cccc(NC(=O)CN(C)C(=O)CSCc2nc3scc(-c4cccs4)c3c(=O)[nH]2)c1 | inactive | – |
| CCc1nc(Nc2ccc(NC(C)=O)cc2)c2oc3ccccc3c2n1 | inactive | – |
| NC(=O)NC(=O)C(OC(=O)CCNS(=O)(=O)c1ccccc1)c1ccccc1 (stereo not drawn) | inactive | – |
| CN(CC(=O)Nc1ccc(Cl)c(C(F)(F)F)c1)C(=O)CCC(=O)c1ccccc1 | inactive | – |
| Cc1cccc(CN2CCC(CNC(=O)Nc3ccc(F)c(Cl)c3)CC2)c1 | 10.4 µM (active) | – |
| Cc1ccc(C(=O)NCCN2CCOCC2)cc1C | inactive | – |
| Clc1ccc2nc(-c3ccccc3)nc(C(Cl)Cl)c2c1 | 10.4 µM (active) | – |
| O=C(NCCN1CCOCC1)c1ccc(/C=C2\Sc3ccccc3N(Cc3ccc(F)cc3)C2=O)cc1 | 11.7 µM (active) | – |
| Cc1cc(S(=O)(=O)c2cc3ccc(O)c(C)c3oc2=O)ccc1F | – | 8.19% [at 0.00184 µM] |
| Cc1cc(C)c(S(=O)(=O)c2cc(F)ccc2C)c(=O)[nH]1 | inactive | – |
| CCOCCn1c(-c2ccccc2)nc2ccccc21 | inactive | – |
| COc1cc2ccccc2cc1C(=O)Nc1ccncc1 | inactive | – |
| Cc1cc2c(cc1C)N(Cc1ccccc1)C1=NCCCN12 | 11.7 µM (active) | – |
| O=C1c2ccccc2S(=O)(=O)N1CC(O)Cn1c2ccccc2c2ccccc21 (stereo not drawn) | inactive | – |
| C=CCOC(=O)C1=C(C)NC(SCC(=O)OCC)=C(C#N)C1c1ccc(C)cc1 (stereo not drawn) | inactive | – |

| Structure (SMILES) | Potency | activity change, negative = inhibition |
| --- | --- | --- |
| CCc1nc(Nc2ccc3nccnc3c2)c2oc3ccccc3c2n1 | 1.04 µM (active) | – |
| Cc1nn(Cc2ccccc2)c(C)c1C(=O)NCCN1C(=O)S/C(=C\c2ccc(F)cc2)C1=O | inactive | – |
| O=C(Nc1cccc(Cl)c1Cl)c1ccccc1NC(=O)C1CC=CCC1C(=O)O (stereo not drawn) | inactive | – |
| Cc1ccc(S(=O)(=O)N(C)CC(=O)NCCc2c[nH]c3ccccc23)cc1 | inactive | – |
| COc1ccc(-c2nnc3n2CCCCC3)cc1 | inactive | – |
| O=C(CCN1C(=O)[C@H]2CC=CC[C@H]2C1=O)NCc1nc(-c2ccccc2)no1 | inactive | – |
| Cc1ccc(-c2cc(C(=O)NC3CCN(Cc4ccccc4)CC3)c3ccccc3n2)cc1 | 13.1 µM (active) | – |
| O=C(NNC(=O)c1cc(S(=O)(=O)N2CCCCC2)ccc1Cl)c1ccccc1O | inactive | – |
| CCc1cc(C(=O)c2ccc(OC)cc2)c(NC(=O)CN2CCN(C)CC2)s1 | 5.22 µM (active) | – |
| CC(=O)c1ccc(S(=O)(=O)NCc2nnnn2-c2ccccc2)cc1 | inactive | – |
| Cc1nc(N2CCN(c3ccccn3)CC2)c2c(C)c(C(=O)Nc3ccc(F)cc3)sc2n1 | 13.1 µM (active) | – |
| CCOCC(=O)Nc1sc2c(c1C(=O)OCC)CCCC2 | inactive | – |
| CCOc1ccccc1NC(=O)CCS(=O)(=O)c1cccc2nsnc12 | inactive | – |
| CCOC(=O)c1csc(NC(=O)Nc2cccc(OC)c2)n1 | inactive | – |
| CN(c1ccccc1)S(=O)(=O)c1ccc(NC(=O)COc2ccccc2)cc1 | inactive | – |
| CCn1cc(/C=C(\NC(=O)c2ccc(C)cc2)C(=O)NCCN2CCOCC2)c2ccccc21 | inactive | – |
| COC(=O)CSc1nc2ccccc2c(=O)n1Cc1ccccc1 | inactive | – |
| O=C(NCc1ccc(F)cc1)C1CCN(C(=O)Nc2ccc(F)cc2)CC1 | inactive | – |
| COc1cc(OC)c2ccc(=O)oc2c1C(CCN1CCN(c2ccccc2)CC1)c1ccc2c(c1)OCO2 (stereo not drawn) | 11.7 µM (active) | – |
| CCOCCCn1c(SCC(=O)Nc2cc(OC)ccc2OC)nc2ccccc2c1=O | 5.86 µM (active) | – |
| Cc1ccc(OCC(=O)NCCCNC(=O)c2ccco2)cc1C | inactive | – |
| CCN(CC)CCCNC(=O)c1c(O)c2cc(F)cc3c2n(c1=O)C(C)CC3 (stereo not drawn) | inactive | – |
| Nc1cccc(CCc2nc3ccccc3[nH]2)c1 | inactive | – |
| Cn1ncc2c(N3CCCCC3)nc(NCCCO)nc21 | inactive | – |
| COc1cc(C(=S)NC2CCCCC2)ccc1O | 10.4 µM (active) | – |
